Reference: PubChem BioAssay AID493008 (The Scripps Research Institute Molecular Screening Center, 2010)
Out of some 340,000 compounds screened, about 800 (0.24%) were called active.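 Rule for the calls: active = activation above the mean over all tested compounds plus 3 SD (cut at about 30% in these data); inactive = the rest.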 The full list was thinned out, with actives kept by preference.

molecular target: Troponin I, cardiac muscle (Homo sapiens) + Troponin T, cardiac muscle (Homo sapiens) + Troponin C, slow skeletal and cardiac muscles (Homo sapiens) (UniProt P19429+P45379+P63316); assay: cardiac RTF calcium sensitivity activators, primary screen, biochemical, IANBD-TnC fluorescence, EC20 calcium (AID 493008); settings: IANBD-labeled TnC RTF fluorescence at EC20 calcium; at 7.2 µM; hits give high values; 0% EC20 calcium, 100% full calcium;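 note: rise in fluorescence read as greater calcium sensitivity of cardiac thin filaments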

activation, active:
CN1C(=O)c2cccc3c(N)ccc(c23)C1=O 1160%
NC(=O)c1ccc(NC(=O)COC(=O)c2c3c(nc4ccccc24)/C(=C\c2ccc4c(c2)OCO4)CCC3)cc1 514%
Cc1ccc(CNC(=O)c2cccc3c2C(=O)c2ccc(N4CCC(C)CC4)cc2S3(=O)=O)cc1 100%
Brc1ccc(C2=CC(c3ccco3)n3ncnc3N2)cc1 (centres undefined) 245%
CCN(CC)CCCC(C)n1c2nc(=O)[nH]c(=O)c-2nc2cc(Cl)ccc21 (centres undefined) 1960%
CN(C)c1ccc(/C=C2\NC(=S)N(Cc3ccccc3)C2=O)cc1 66%
CCN1CC=C2C(C#N)=C(N)C(C#N)(C#N)[C@H](c3ccoc3)[C@H]2C1 62%
O=C(COC(=O)Cn1cnc2ccccc21)Nc1cccc2c1C(=O)c1ccccc1C2=O 45.7%
Cc1cc(C)c(/C=C2\C(=O)Nc3ccccc32)[nH]1 149%
COc1ncnc2c1N=C1CC(C)(C)CC(N)=C1S2 30.1%
Cc1cccc(N=Nc2c(O)[nH]c3ccc(F)cc23)c1 31.3%
C=CCNc1nnc(SCC(=O)N2CCCCC2)c2ccccc12 33.8%
Nc1c(C(=O)c2cccs2)sc2nsc(SCCN3CCCCC3)c12 30.6%
CCOC(=O)/C(C#N)=C/c1ccc(N2CCN(Cc3ccccc3)CC2)cc1 42.2%
Oc1ccc2ccc3cccc[n+]3c2c1 720%

activation, inactive:
CCCCCNC(=O)C1c2ccccc2Oc2ccccc21 4.69%
CCOC(=O)c1ccccc1CN1C(=O)c2ccccc2S1(=O)=O 6.29%
CN(CCc1ccccc1)C(=O)c1cccc(NC(=O)Cc2cccc(NC(=O)C3CCCN(C(=O)CCc4ccccc4)C3)c2)c1 (centres undefined) -0.28%
Cc1ncoc1C(=O)NCCC(c1ccccc1)c1ccccc1 1.32%
COc1ccc(CNCCCO)cc1OC 2.52%
CN(C)S(=O)(=O)c1cc(NC(=O)CN2C(=O)NC3(CCCc4ccccc43)C2=O)ccc1Cl (centres undefined) 5.19%
Cc1cccc(NC(=O)CSc2nc3c(c(=O)[nH]2)CCC3)c1C 5.1%
COc1ccc(CNCCCNCc2ccc(OC)c(OC)c2)cc1OC 0.94%
CC(C)c1nnc(NC(=O)CCC(=O)N2CCN(c3cccc(Cl)c3)CC2)s1 -4.73%
COc1ccc(NC(C(=O)Nc2cccc(C(C)=O)c2)c2ccccc2)cc1 (centres undefined) 2.77%
CC1CCCN(CCCNC(=O)CN2C(=O)COc3ccc(S(=O)(=O)N4CCOCC4)cc32)C1 (centres undefined) -3.28%
O=C1c2cccc3c([N+](=O)[O-])ccc(c23)C(=O)N1CC1CCCO1 (centres undefined) 9.63%
CCOC(=O)C1=C(C)NC2=C(C(=O)CC(C)(C)C2)C1c1ccsc1 (centres undefined) 8.26%
COc1ccc(OC)c(S(=O)(=O)Nc2cccc(-c3ccc4nncn4n3)c2)c1 -5.2%
O=S(=O)(c1cccc(-c2cn3ccccc3n2)c1)N1CCCC1 -1.73%
O=C(c1cc(-c2ccc(O)cc2)on1)N1CCCc2ccccc21 6.06%
C=CCC[C@@H](Cc1ccc(F)cc1)C(=O)OC[C@H](Cc1c[nH]c2ccccc12)NC(=O)[C@@H](CC=C)CC(=O)N(CCO)Cc1ccccc1 -0.54%
CC1CCN(C(=O)Cn2nnnc2CN2CCOCC2)CC1 -3.91%
CCCC(O)(CCC)C(=O)NN(C(=O)CCl)c1cccc(C)c1 -2.77%
Cc1ccc(-c2noc(C3CCCN(C(=O)c4cccc(Cl)c4)C3)n2)o1 (centres undefined) -2.07%
CC1CCCC(C)N1C(=O)CN1CCN(c2nc(-c3ccc(F)cc3)cs2)CC1 (centres undefined) -5.89%
CCc1ccc(CN(C)C(=O)CCc2nnc(-c3ccc(-c4ccccc4)cc3)o2)nc1 -1.69%
Cc1ccccc1NC(=O)CCNS(=O)(=O)c1ccc2[nH]c(=O)oc2c1 -6.99%
CC(=O)c1cc2c(cc1NC(=O)Cn1nc(-c3ccc(F)cc3)ccc1=O)OCO2 1.13%
COCc1cc(=O)[nH]c2cc(NC(=O)C(F)(F)F)c(C)cc12 -3.59%
CCCCNC(=O)C(C)N(CCN(C)C)C(=O)CCCCCN1C(=O)NC(c2ccc(Cl)cc2)C(C(=O)OCc2ccccc2)=C1C (centres undefined) -4%
CCCc1ccc(OCC(O)CN2CCN(CCO)CC2)cc1 (centres undefined) -4.14%
CCCN(CCC)S(=O)(=O)c1ccc(C(=O)N2CC3CCC(CC3)C2)cc1 -0.05%
C[C@H](NC(=O)c1[nH]cnc1C(=O)Nc1nccs1)c1ccccc1 -1.35%
C[C@H](NC(=O)c1ccccc1Cl)C(=O)OCCOc1cccc(Cl)c1 1.17%
O=C(NCCc1c[nH]c2ccccc12)C1CCN(Cc2ccc(Br)cc2)CC1 -15.1%
O=C(NCc1ccccc1CN1CCCC1)c1cccc(S(=O)(=O)Nc2ccc(F)cc2)c1 -1.12%
OC1CN=C2Sc3ccccc3N2C1 (centres undefined) -0.74%
CCN1CCN(c2ccc(S(=O)(=O)N3CCCCC3)cc2NC(=O)c2cccc(NC(C)=O)c2)CC1 -0.39%
O=S(=O)(NCCc1ccc(Cl)cc1)c1cccs1 -0.86%
COc1ccccc1-n1nnnc1S(=O)(=O)Cc1ccc(Cl)cc1 -4.59%
Cc1ccccc1-n1c(C)cc(/C=C2\NC(=O)NC2=O)c1C -2.97%
CCOc1ccc(OCC(=O)OC(C)C(=O)NC2CCCCC2C)cc1 (centres undefined) 0.95%
N#C/C(=C\C1=C(N2CCOCC2)C(=C\c2ccccc2)/CC1)C(=O)Nc1ccccc1F 11.9%
CCOc1ccc(C2c3[nH]c4ccccc4c3CCN2Cc2cccn2-c2ncccn2)cc1 (centres undefined) 1.17%
CC1(C)CC(=O)C/C(=N\NC(=O)c2cccs2)C1 9.93%
CCOC(=O)N1CCC(c2cc(=O)n(-c3ccccc3)[nH]2)CC1 2.7%
Cc1ccnc(N2CCN(C(=O)CSc3nc4ccccc4nc3N3CCCCC3)CC2)c1 0.05%
O=C(c1cc2sccc2n1Cc1ccc(F)cc1)N1CCc2ccccc21 -0.47%
S=C(Nc1ccc2c(c1)OCO2)N1CCCC1 8.04%
O=C(CSc1ncnc2sccc12)N1CCN(C(=O)c2cccs2)CC1 0.04%
COc1ccc(C(=O)COC(=O)C(O)c2ccccc2)c(OC)c1 (centres undefined) 3.19%
COc1ccc(OC)c(CCNC(=O)c2nn(C)c3c2CS(=O)(=O)c2ccccc2-3)c1 -2.91%
COC(=O)Cc1c(-c2[nH]c3ccccc3c2CC(=O)OC)[nH]c2ccccc12 0.63%
O=C(NC(=O)N1CCOCC1)c1ccccc1 -4.59%
CCn1cc(C(=O)N[C@@H](C)C(=O)NCCO)c(=O)c2cc3c(cc21)OCO3 0.57%
Cc1ccc2nc(SCC(=O)N3CCN(c4ccccc4)CC3)nc(=O)n2c1 -2.94%
C=CCC(C(=O)c1ccccc1)[N+](C)(C)CC=C (centres undefined) -2.42%
CCOc1cc(-c2cc(-c3ccc(NC(C)=O)cc3)nc(N)c2C#N)ccc1O -2.6%
CN1CCNC(=O)C1CC(=O)NCCC1=CCCCC1 (centres undefined) 9.88%
NS(=O)(=O)c1ccc(NC(=O)COC(=O)c2c3c(nc4ccccc24)/C(=C\c2ccc4c(c2)OCO4)CCC3)cc1 4.91%
CC1CCCN(CC(O)COc2ccc3c(c2)OCO3)C1 (centres undefined) -0.7%
Cc1cccc(C)c1NC(=O)CCCSc1nnc(-c2ccco2)n1-c1ccccc1 -3.75%
COc1ccc([N+](=O)[O-])cc1NC(=O)CC1SC(=Nc2cccc(C)c2C)N(/N=C(\C)c2ccc(C)cc2)C1=O (centres undefined) -1.84%
O=C(COC(=O)c1ccc(S(=O)(=O)Nc2ccccc2)cc1)NCC1CCCO1 (centres undefined) -3.25%
CN(C)c1ccc(C=C2C(=O)OC3(CCCC3)OC2=O)cc1 -3.77%
COc1cccc(NS(=O)(=O)c2ccc3[nH]cc(C(=O)NCCCOC(C)C)c(=O)c3c2)c1 1.55%
Cc1cccc(N(C(=O)Cc2cccs2)C(C(=O)NC2CCCC2)c2ccsc2)c1 (centres undefined) 2.2%
COc1ccc(CN(C)C(=S)Nc2ccc(Cl)cc2Cl)cc1 5.9%
C=CC[C@H](CC(=O)NCCO)C(=O)N[C@@H](COC(=O)[C@@H](CC=C)Cc1ccc(F)cc1)Cc1c[nH]c2ccccc12 2.33%
Cc1ccc(C(=O)O)c(NC=O)c1OCc1ccccc1 -0.38%
COc1ccccc1C(=O)Nc1nc2nc(-c3ccccc3)cc(=O)n2[nH]1 5.39%
O=C(Cn1cnc2ccccc21)Nc1ccccc1-c1ccccc1 -3.39%
Cc1c(CCC(=O)O)c(=O)oc2cc3occ(-c4ccccc4)c3cc12 5.11%
Cc1ccccc1-n1nc(SCC(=O)O)sc1=S -0.8%
Oc1ccc(-c2nc3ccccc3nc2-c2ccc(O)cc2O)c(O)c1 2.23%
CCCC(C)C(=O)Nc1ccc(NC(C)=O)cc1 (centres undefined) -2.2%
COc1ccc(C(=O)OCc2cc(=O)n3ccsc3n2)cc1F -7.02%
C=CCOc1ccc(/C=C2\SC(=S)N(CCC(=O)O)C2=O)cc1 1.79%
CC1(C)CN(c2ccc(-c3ccnc4ncnn34)cc2)C1=O 2.76%
O=C(/C=C/c1ccc2c(c1)OCCO2)c1ccc(O)cc1 -0.07%
O=C(CCN1C(=O)[C@@H]2Cc3ccccc3CN2C1=O)NCCc1ccccc1 -2.53%
Cc1ccc(S(=O)(=O)n2cccc2CO)cc1 3.89%
COc1ccc(C23NCCN2C(=O)c2ccccc23)cc1 (centres undefined) -1.61%
